A selection: hits, their analogues and other compounds. The true share with any hit is near 19%.
HT1080 IDH1KD tx = toxicity to HT-1080 IDH1 knockdown cells (counter line). HT-1080 IDH1 knockdown viability, ATP luminescence, 48 h. Potency, µM (series often up to 46.1 µM), for inactives: at the top dose activity, negative = toxicity, most hits filed as cytotoxic. actives 2% (n = 360,000);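 further: potency means the concentration at half of the fitted maximal effect; 0% = DMSO wells and -100% = cell-free medium wells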
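Assay cells: HT-1080 with IDH1 knockdown, 750 per well, RPMI/5% FBS. Exposure: 48 h at 37 °C following 2 h pre-incubation. Read: CellTiter-Glo luminescence; fitted concentration-response, curve class assigned.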
TDP1 cell CPT = DT40-hTDP1 cell growth loss with CPT; Potency, µM (series often up to 46.2 µM), inactives show top-dose activity change, negative = growth inhibition, most hits filed as inhibitors; AID 686979; actives 12% (n = 420,000); chicken DT40 Tdp1-/-;hTDP1 cells + 20 nM CPT, ATP luminescence, 48 h; further: potency means the concentration at half of the fitted maximal effect; nearly all actives have a fitted effect of over 55% in size
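Chicken DT40 Tdp1-/- cells complemented with human TDP1, 400 cells/well, exposed to compounds plus 20 nM camptothecin for at least 48 h at 37 C; viability read as ATP content by CellTiter-Glo luminescence.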
uPA generation = blocks generation of uPA at the cell surface; cell surface uPA generation assay, qHTS; Potency, µM (highest dose often 38.3 µM), for inactives: top-dose activity change, negative = inhibition, hits mostly inhibitors; actives 0.31% (n = 330,000); active means well fitted inhibition curve with a large enough effect; inconclusive means small, poorly fitted or top-dose-only effect; inactive means no such curve, though single readings can be large or run the other way; tested in mouse RAW 264.7 cells; further: potency means the concentration at half of the fitted maximal effect; nearly all actives have a fitted effect of over 55% in size
HT1080NT lethal = kills 2HG-producing HT-1080-NT fibrosarcoma cells; actives 1.6% (n = 360,000); HT-1080-NT fibrosarcoma viability, CellTiter-Glo ATP luminescence, 48 h; AID 686970; Potency, µM (doses to about 46.1 µM), inactives show top-dose activity, negative = less viability, usual class: cytotoxic;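 further: NT is the 2HG producing partner of a matched IDH1 knockdown line; potency means the concentration at half of the fitted maximal effect; 0% = DMSO-treated cells and -100% = media-only wells without cells; nearly all actives have a fitted effect of over 55% in size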
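HT-1080-NT; 750 cells/well; 5% FBS RPMI; 48 h compound, 37 degrees C; CellTiter-Glo luminescence; curve fitting and curve-class assignment.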
TDP1 cell noCPT = qHTS for Inhibitors of human tyrosyl-DNA phosphodiesterase 1 (TDP1): qHTS in cells in absence of CPT | DT40 Tdp1-/- hTDP1 cells, no CPT, ATP luminescence, 48 h | Potency, µM (doses to about 46.2 µM), inactives show top-dose activity change, negative = growth inhibition, hits mostly inhibitors | actives 15% (n = 420,000) | AID 686978, 2013; further: potency means the concentration at half of the fitted maximal effect; nearly all actives have a fitted effect of over 55% in size
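Growth of hTDP1-complemented DT40 Tdp1-knockout cells is measured by ATP luminescence after at least 48 hr compound exposure at 37 °C, with DMSO substituting for the 20 nM CPT used in the parallel screen.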
IL-1B inflam inh = inhibitors of inflammasome signaling (IL-1 beta secretion) | THP-1 LPS/ATP IL-1B secretion, AlphaLISA, 16 h; stronger effect = lower value | activity change, % at 57.5 µM | actives 4.7% (n = 360,000); in the data active means activity change below about -50%; inconclusive means mostly about -30% to -49%
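Secreted IL-1B measured by AlphaLISA bead assay after 16 h compound exposure of THP-1 cells; compounds (final up to 57.5 uM) added 1 h before LPS (250 ng/mL) and ATP (1.25 mM) stimulation; lower signal means less secretion.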
* = called active by the depositor; [ ] = another dose, or the depositor's remark. Unless noted, the call rests on the fitted dose curve; in most records, active means well fitted curve in the direction sought with a large enough effect; inconclusive means small, poorly fitted or top-dose-only effect, or another doubt; inactive means no such curve, though single readings can be large; an effect the other way counts as inactive or inconclusive. Unless noted, on the % scale 0 is the no-effect control and ±100 the full control effect.

C=CCc1cccc(CNc2nc3ccccc3n2C)c1O was read as HT1080 IDH1KD tx -1%, TDP1 cell CPT inconclusive, uPA generation 8%, HT1080NT lethal 7%, TDP1 cell noCPT 14% and IL-1B inflam inh inconclusive.
For NS(=O)(=O)c1ccc(NC(=O)/C=C/c2ccc(S(=O)(=O)NCc3ccco3)cc2)cc1 the results were HT1080 IDH1KD tx -28%, TDP1 cell CPT -26%, uPA generation -11%, HT1080NT lethal -22%, TDP1 cell noCPT inconclusive and IL-1B inflam inh -52*.
Screening COc1cc(CNc2ncnc3c2ncn3[C@H]2CN(Cc3cccc4ccccc34)C[C@@H](CO)O2)cc(OC)c1OC returned HT1080 IDH1KD tx inconclusive, TDP1 cell CPT 18µM*, HT1080NT lethal inconclusive, TDP1 cell noCPT 23µM* and IL-1B inflam inh -15.
Cc1ccc(Cl)cc1N1C(=O)CC(Sc2ncccn2)C1=O (configuration not stated) was read as HT1080 IDH1KD tx -1%, TDP1 cell CPT inconclusive, uPA generation 29%, HT1080NT lethal -12%, TDP1 cell noCPT 21µM* and IL-1B inflam inh -12.
`COC(=O)CCCC1=CC2=C(c3ccccc3)C(=O)C(C)(OC(=O)C3CCCC3)C(=O)C2=CN1Cc1ccc(OC)cc1` (configuration not stated) gave HT1080 IDH1KD tx -9%, TDP1 cell CPT 23µM*, uPA generation 10%, HT1080NT lethal -8%, TDP1 cell noCPT inconclusive and IL-1B inflam inh -15.
Screening COc1cccc(CSc2nc(-c3ccccc3F)nc3c2Cc2c(CO)cnc(C)c2O3)c1 returned TDP1 cell CPT inconclusive and TDP1 cell noCPT 21µM*.
CN1C(=O)[C@H]2[C@@H](/C=C/c3ccccc3)N3C(=O)CN(Cc4ccccn4)C(=O)[C@@]3(C)[C@H]2C1=O was read as HT1080 IDH1KD tx 12%, TDP1 cell CPT 1%, uPA generation 1%, HT1080NT lethal 13%, TDP1 cell noCPT -4% and IL-1B inflam inh 19.
COc1ccc(NC(=O)CSc2nccn2Cc2ccco2)cc1 was read as HT1080 IDH1KD tx -11%, TDP1 cell CPT -13%, uPA generation -28%, HT1080NT lethal -2%, TDP1 cell noCPT inconclusive and IL-1B inflam inh -7.
O/N=C(\c1ccccc1)c1nccc2ccccc12 was read as HT1080 IDH1KD tx -1%, TDP1 cell CPT -2%, uPA generation 9%, HT1080NT lethal -1%, TDP1 cell noCPT -22% and IL-1B inflam inh 15.
`CCCCN1C[C@H](c2ccccc2)[C@@H](CC(=O)NC)C1=O` gave HT1080 IDH1KD tx 1%, TDP1 cell CPT -6%, HT1080NT lethal 0%, TDP1 cell noCPT -19% and IL-1B inflam inh 42.
For O=C1c2ccccc2C(=O)N1CCc1c(-c2ccccc2)[nH]c2ccccc12 the results were HT1080 IDH1KD tx inconclusive, TDP1 cell CPT inconclusive, uPA generation 17%, HT1080NT lethal -28%, TDP1 cell noCPT 15µM* and IL-1B inflam inh inconclusive.
Cn1c2nc3ccccc3c-2nc2ccccc21 was read as HT1080 IDH1KD tx 9%, TDP1 cell CPT 18µM*, HT1080NT lethal 1%, TDP1 cell noCPT 8.2µM* and IL-1B inflam inh -3.
For COc1ccc(-c2cc(C(=O)Oc3ccc([N+](=O)[O-])cc3)c3ccccc3n2)cc1 the results were HT1080 IDH1KD tx -16%, TDP1 cell CPT inconclusive, uPA generation -10%, HT1080NT lethal -4%, TDP1 cell noCPT inconclusive and IL-1B inflam inh 6.
`CC[C@@H]1CC=C[C@H]2[C@H]1C(=O)N(Cc1ccccc1)[C@H]2c1ccc(OC)c(Cl)c1` gave HT1080 IDH1KD tx inconclusive, TDP1 cell CPT 18µM*, uPA generation -10%, HT1080NT lethal -28%, TDP1 cell noCPT 13µM* and IL-1B inflam inh 25.
CC(C)c1ccc(S(=O)(=O)N2CCN(C(=O)C3=COCCO3)CC2)cc1 was read as HT1080 IDH1KD tx 1%, TDP1 cell CPT inconclusive, uPA generation -16%, HT1080NT lethal 4%[9.24 µM], TDP1 cell noCPT inconclusive and IL-1B inflam inh -9.

Bioassay records deposited in PubChem BioAssay by National Center for Advancing Translational Sciences (NCATS).
